This is a sample that favours compounds with a hit; in the whole collection about 3.4% have one here.
Gli-Sufu block = Gli-Sufu pathway antagonism; Sufu-KO-LIGHT fibroblasts, Gli luciferase reporter luminescence; inhibition, % at 5 µM; 340,000 compounds, 0.74% hits; AID 588413;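 active = inhibition above about 55%, limit read from the data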
H9c2 protect = modulators protecting cardiomyocytes from myocardial damage. H9c2 cardiomyocytes, H2O2 injury protection, ATPLite, 2 h. protection from H2O2 cell death, % at 20 µM. 360,000 compounds, 0.63% hits. AID 588492;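 active = compounds giving at least 50% protection of heart cells from peroxide-induced death in the single-dose screen, raw or plate-pattern-corrected value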
GalR3 antag = antagonists of human GalR3 | O60755 | AID 651719 | 360,000 compounds, 0.44% hits | inhibition, % at 3 µM | HEK293 GalR3-CNG cAMP membrane potential fluorescence; galR3 body fused to GalR1 C-terminus;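 active = inhibition above the screen-wide average plus 3 SD, cut at about 13% in these data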;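 note: forskolin and galanin both at EC90 stimulate the cells; cAMP rise reported by CNG channel membrane potential dye signal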
Target sequence (O60755 1-299 limits assumed): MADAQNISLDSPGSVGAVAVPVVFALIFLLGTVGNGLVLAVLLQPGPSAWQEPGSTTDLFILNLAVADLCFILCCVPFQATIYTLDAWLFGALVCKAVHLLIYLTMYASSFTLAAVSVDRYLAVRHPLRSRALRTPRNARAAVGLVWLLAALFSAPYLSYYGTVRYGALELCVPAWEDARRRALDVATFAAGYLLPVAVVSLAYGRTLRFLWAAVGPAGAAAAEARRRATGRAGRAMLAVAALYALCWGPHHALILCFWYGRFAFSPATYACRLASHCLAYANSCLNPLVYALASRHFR
FXN GAA850 act = frataxin GAA850 promoter activation; HEK293 lucGAA850 FXN promoter luciferase reporter, 24 h; percent of 10 µM SAHA response; activation, % at 6 µM; 360,000 compounds, 0.56% hits; AID 540364;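 active = activation above the average of all compounds screened plus 3 SD, cutoff fixed separately per campaign, cut at about 7.5% in these data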
COUP-TFII inh = inhibitors of human COUP-TFII (NR2F2) | AID 686940 | inhibition, % at 8.6 µM | HEK293T NGFI-A luciferase reporter, luminescence | 370,000 compounds, 0.7% hits | P24468;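 active = inhibition above a per-plate cutoff, mean inhibition of test wells between control levels plus 3 SD, cut at about 38% in these data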;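 note: cells cotransfected with COUP-TFII expression vector driving the NGFI-A reporter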
Target sequence (P24468 whole entry, looked up): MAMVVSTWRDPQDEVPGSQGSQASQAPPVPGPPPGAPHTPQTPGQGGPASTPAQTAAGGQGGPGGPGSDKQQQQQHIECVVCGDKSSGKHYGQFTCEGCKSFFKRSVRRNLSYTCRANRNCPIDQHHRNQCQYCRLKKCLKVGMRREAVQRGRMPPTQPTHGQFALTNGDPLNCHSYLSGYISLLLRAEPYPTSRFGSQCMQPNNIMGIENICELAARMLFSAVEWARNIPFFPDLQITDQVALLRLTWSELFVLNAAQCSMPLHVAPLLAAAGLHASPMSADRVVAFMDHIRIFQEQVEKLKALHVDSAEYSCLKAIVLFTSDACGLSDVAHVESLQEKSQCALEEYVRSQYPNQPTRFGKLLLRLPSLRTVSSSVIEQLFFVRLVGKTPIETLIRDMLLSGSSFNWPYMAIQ
SMARCA2 activ = SMARCA2 function activation, primary screen | MG213 cells, MMTV-luciferase reporter, dexamethasone, overnight | activation, % at 9.1 µM | 370,000 compounds, 1% hits; in the data active = activation above about 7.8%
SMARCA2 conf = confirmation of SMARCA2 (BRM) function activators. shares compounds with SMARCA2 activ. 3,500 compounds, 30% hits. AID 652260. activation, % at 9.1 µM. MG213 cells, MMTV-luciferase with dexamethasone, luminescence, overnight; MG213 cells expressing E1A, Rb sequestered; DMSO wells 0%, reference activator 100%;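 active = activation above its plate's cutoff, the mean activation of tested wells plus 3 SD, cut at about 7.9% in these data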
GAL4-VP16 Luc = counter-screen for SMARCA2 activators: GAL4-VP16 luciferase reporter activation | shares compounds with SMARCA2 activ | HEK293 GAL4-VP16 pG5luc reporter, luciferase luminescence; scaled: DMSO wells 0%, SAHA wells 100% | activation, % at 9.1 µM | 3,500 compounds, 41% hits | AID 686939;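 active = activation above the solvent-only control well mean plus 3 SD, averaged across control plates, cut at about 5.2% in these data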
Numbers stand for hits; 0 = inactive; - = no result shown.

SMILES | Gli-Sufu block | H9c2 protect | GalR3 antag | FXN GAA850 act | COUP-TFII inh | SMARCA2 activ | SMARCA2 conf | GAL4-VP16 Luc
CCN1CCN(c2ccc(S(=O)(=O)N3CCOCC3)cc2NC(=O)/C=C/c2ccc([N+](=O)[O-])cc2)CC1 | 0 | 0 | 0 | 0 | 0 | 11 | 35 | 0
CCc1c(C)nc(N)n2c(SCC(=O)Nc3ccccc3OC)nnc12 | 0 | 0 | 0 | 0 | 0 | 0 | - | -
COc1ccc(-c2noc(CCCC(=O)N3CCN(c4cc(C)ccc4C)CC3)n2)cc1 | 0 | 0 | 0 | 0 | 0 | 0 | - | -
COc1cccc(C(=O)Nc2nnc(-c3cccs3)s2)c1 | 0 | 0 | 0 | 0 | 0 | 8.3 | 12 | 14
CN(C)c1ccc(C(=O)/C=C/c2ccccc2)cc1 | - | 0 | 0 | 0 | 0 | 10 | 8.6 | 14
CCOC(=O)N1CCN(C(=O)Nc2ccccc2Cl)CC1 | 0 | 0 | 0 | 0 | 0 | 9.0 | 0 | 0
COc1ccc(N2CC(C(=O)Nc3cccc(C)n3)CC2=O)cc1 (centres undefined) | 0 | 0 | 0 | 0 | 0 | 8.0 | 0 | 0
Nc1ccc2nc(COc3ccccc3)[nH]c2c1 | 0 | 0 | 0 | 0 | 0 | 12 | 0 | 0
O=C(CCCc1ccccc1)Nc1cccc(C(=O)O)c1 | 0 | 0 | 0 | 0 | 0 | 8.2 | 9.1 | 14
COc1ccc(S(=O)(=O)N2CCOCC2)cc1NC(=O)CCCOc1ccccc1 | 0 | 0 | 0 | 0 | 0 | 0 | - | -
CCOC(=O)c1csc(NC(=O)C2CCCN(S(=O)(=O)c3cc(OC)ccc3OC)C2)n1 (centres undefined) | - | - | - | - | 0 | 0 | - | -
CC1(C)CC(=O)C=C(C#CC2(O)CCCCC2)C1 | - | 0 | 0 | 0 | 0 | 0 | - | -
CCOC(=O)[C@]12Cc3c(cc(OC)c(OC)c3OC)[C@H]1N(C1CCCCC1)C(=O)c1cc(OC)ccc12 | - | - | 0 | - | 0 | 0 | - | -
CCOc1ccc(NC(=O)c2nn(C)cc2Br)cc1 | 0 | 0 | 0 | 0 | 0 | 0 | - | -
C=CCSc1nc2ccccc2n1C(=O)/C=C/c1ccc(OC)c(OC)c1 | 0 | 0 | 0 | 0 | 0 | 0 | - | -
COc1cc(/C=N/NC(N)=O)cc(Br)c1OCc1ccccc1C | 0 | 0 | 0 | 0 | 0 | 0 | - | -
Clc1ccc(-c2nc3ccc(Br)cn3c2Cc2ccsc2)cc1 | - | 0 | 0 | - | 0 | 0 | - | -
COc1ccc(C(CC(=O)Nc2nccs2)n2cccc2)cc1 (centres undefined) | 0 | 0 | 0 | 0 | 0 | 8.1 | 0 | 10.0
COc1cc(C(=O)OCC(=O)c2cc(C)n(C)c2C)cc(OC)c1OC | 0 | 0 | 0 | 0 | 0 | 0 | - | -
OCC1OC(n2ccc3c(SCc4ccccc4)ncnc32)C(O)C1O (centres undefined) | 0 | 0 | 0 | 0 | 0 | 9.4 | 0 | 9.6
CN(C)c1ccc(NC(=O)Nc2ccc3c(c2)nnn3C)cc1 | 0 | 0 | 0 | 0 | 0 | 20 | 11 | 6.1
CN(Cc1ccccc1)C(=O)OCc1cn(Cc2cccc(F)c2F)nn1 | - | - | - | - | 0 | 0 | - | -
CN(C)CCNc1ncnc2c1cnn2-c1ccc(Cl)cc1 | 0 | 0 | 0 | 0 | 0 | 13.5 | 10.6 | 11.5
CCOC(=O)c1c(CN(C)C)n(C)c2c(O)c(N=NC(N)=O)c3ccc(Br)cc3c12 | 0 | 0 | 0 | 0 | 0 | 9.1 | 0 | 6.3
Cc1ccc(/C=C2\CCOC2=O)cc1 | 0 | 0 | 0 | 0 | 0 | 0 | - | -
SMILES | Gli-Sufu block | H9c2 protect | GalR3 antag | FXN GAA850 act | COUP-TFII inh | SMARCA2 activ | SMARCA2 conf | GAL4-VP16 Luc
CC(CN1C(C)CCCC1C)OC(=O)c1ccccc1F (centres undefined) | 0 | 0 | 0 | 0 | 0 | 9.2 | 0 | 0
Cc1ccc(C=C2C=C(c3ccccc3)OC2=O)cc1 | - | 0 | 0 | 0 | 0 | 8.6 | 0 | 6.1
O=C(CCc1nnc2ccc(N3CCC4(CC3)OCCO4)nn12)NCc1ccccc1Cl | 0 | 0 | 0 | 0 | 0 | 0 | - | -
Cc1cc(S(=O)(=O)N2CCC3(CC2)OCCO3)c(C)cc1Cl | 0 | 0 | 0 | 0 | 0 | 12 | 0 | 0
CCOC(=O)C1CCN(C(=O)CCc2c(C)nc3cc(-c4ccccc4)nn3c2C)CC1 | 0 | 0 | 0 | 0 | 0 | 0 | - | -
CC(=NNC(=O)C(C)SC(C)C(=O)NN=C(C)c1cccnc1)c1cccnc1 (centres undefined) | 0 | 0 | 0 | 0 | 0 | 0 | - | -
CCC(=O)N/C(N)=N/c1nc(C)c2cc(OC)ccc2n1 | 0 | 0 | 0 | 0 | 0 | 18 | 35 | 13
COc1ccc(/C(N)=N/OC(=O)c2ccco2)cc1 | 0 | 0 | 0 | 0 | 0 | 8.6 | 0 | 13
COc1cc(OC)cc(N2CCN(S(=O)(=O)c3ccc(-n4cnnn4)cc3)CC2)c1 | 0 | 0 | 0 | 0 | 0 | 9.6 | 0 | 0
CN=C1NC(=O)/C(=C\c2cc(C)n(-c3ccccc3F)c2C)S1 | - | - | - | - | 0 | - | - | -
O=c1c2ccccc2nc2n1CCc1c-2[nH]c2ccccc12 | 0 | 0 | 0 | 0 | 0 | 16.4 | 8.4 | 9.3
Cc1cccc(C)c1NC(=O)C(c1ccnc2ccccc12)n1c(=O)c(-c2ccco2)nc2ccccc21 (centres undefined) | - | - | 0 | - | 0 | 0 | - | -
Nc1nc(=O)n(C2OC(CO)C(O)C2O)cc1F (centres undefined) | - | 0 | 0 | - | 0 | 0 | - | -
O=C(/C=C/c1ccccc1)NC(=O)c1ccccc1O | 0 | 0 | 0 | 0 | 0 | 9.6 | 11 | 6.4
Fc1ccc(CNC(=S)NC2CCCCCC2)cc1 | 0 | 0 | 0 | 0 | 0 | 0 | - | -
N#CCSc1nc(-c2ccccc2)cs1 | 0 | 0 | 0 | 0 | 0 | 0 | - | -
CCOc1ccc(/C=C/C(=O)c2ccccc2)cc1 | 0 | 0 | 0 | 0 | 0 | 9.9 | 0 | 12
Cc1ccc(C)c(NC(=O)c2nc(Cl)ccc2Cl)c1 | 0 | 0 | 0 | 0 | 0 | 0 | - | -
CCOc1ccc(N(CC(=O)NC2CCC(C)CC2)S(=O)(=O)c2c(C)noc2C)cc1 (centres undefined) | 0 | 0 | 0 | 0 | 0 | 0 | - | -
CCOC(=O)c1c(NC(=O)CC2SC(N)=NC2=O)sc2c1CCCC2 (centres undefined) | 0 | 0 | 0 | 0 | 0 | 0 | - | -
Cc1cc(/C=N/NC(=O)c2ccsc2)c(C)n1-c1cnccn1 | 0 | 0 | 0 | 0 | 0 | 8.0 | 0 | 0
Cc1ccc(-c2nc(-c3ccccn3)no2)cc1Cl | 0 | 0 | 0 | 0 | 0 | 0 | - | -
Cc1c(Cl)cccc1S(=O)(=O)Nc1ccnn1C | 0 | 0 | 0 | 0 | 0 | 0 | - | -
CCOC(=O)c1ccc(CNCc2ccc(C)cc2)cc1 | 0 | 0 | 0 | 0 | 0 | 9.1 | 0 | 0
C[C@H](CO)N1C[C@H](C)[C@H](CN(C)S(=O)(=O)c2ccccc2)OCc2ccccc2-c2c(n(C)c3ccccc23)C1=O | - | 0 | 0 | 0 | 0 | 0 | - | -
CCN(CC)S(=O)(=O)c1ccc2c(c1)c(=O)c(C(=O)NCCCN(C)c1ccccc1)cn2C | 0 | 0 | 0 | 0 | 0 | 0 | - | -
O=C(Nc1ccc2c(c1)ncn2-c1ccccc1)c1ccco1 | 0 | 0 | 0 | 0 | 0 | 11 | 16 | 7.9

Source: PubChem
